Vaccinia Venus: vaccinia inhibition (Venus reporter); Vaccinia virus Venus reporter expression, fluorescence; Potency, µM (top dose mostly 36.5 µM), without a hit: top-dose activity change, negative = inhibition, most hits filed as inhibitors; 330,000 tested, 0.46% active; AID 720580; calls by dose curve; tested in A549 cells; note: nearly all actives have a fitted effect of over 30% in size
MARV entry inh: inhibitors of Marburg virus binding or cell entry | Marburg virus pseudotyped entry inhibition, cell reporter | Potency, µM (doses to about 37.8 µM), for inactives: at the highest dose activity change, negative = inhibition, hits mostly inhibitors | AID 540276 | 300,000 tested, 1.8% active; calls by dose curve; tested in HEK293 cells
Lassa entry inh: inhibitors of Lassa virus binding or cell entry | Lassa virus pseudotype entry inhibition, cell reporter | Potency, µM (top dose mostly 37.9 µM), without a hit: at the top dose activity change, negative = inhibition, most hits filed as inhibitors | 300,000 tested, 1.2% active | AID 540256; calls by dose curve; tested in HEK293 cells; note: nearly all actives have a fitted effect of over 50% in size
FMDV antiviral: antivirals against foot and mouth disease virus. FMDV antiviral cell-based qHTS. Potency, µM (doses to about 57.9 µM), for inactives: top-dose activity change, negative = inhibition, usual class: inhibitors. 410,000 tested, 1.2% active; calls by dose curve; tested in HEK293T cells; note: read-out not given here; nearly all actives have a fitted effect of over 45% in size
HCV inhibitor: HCV inhibition. Huh7.5.1 HCVcc-Cre infection, luciferase reporter, 44 h. AID 651820. Potency, µM (top dose mostly 41.8 µM), for inactives: top-dose activity change, negative = inhibition, usual class: inhibitors. 340,000 tested, 3.4% active; active = well fitted inhibition curve with a large enough effect; inconclusive = small, poorly fitted or top-dose-only effect, or another doubt; inactive = no such curve, though single readings can be large or run the other way
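1,000 cells/well; 4 h culture; + compound; + HCVcc-Cre (~0.5 moi); 44 h; luciferase substrate, RT 15 min; read 15 sec.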
Vaccinia mCherry: vaccinia inhibition (mCherry reporter). 310,000 tested, 0.63% active. Potency, µM (doses to about 36.5 µM), inactives show top-dose activity change, negative = inhibition, hits mostly inhibitors. AID 720579. Vaccinia virus mCherry reporter infection, fluorescence; calls by dose curve; tested in A549 cells; note: nearly all actives have a fitted effect of over 35% in size
Starred values were filed as active, the others as inactive; i = inactive; ? = inconclusive; / = no result shown; ! = a repeat was not active; [ ] = remark or other dose. Rows were chosen to be rich in hits. Some 5.3% of all compounds tested hit in one or more screens of this group. % is set by controls: 0 for no effect and ±100 for the full control effect; potency is the fitted concentration of half-maximal effect.

SMILES	Vaccinia Venus	MARV entry inh	Lassa entry inh	FMDV antiviral	HCV inhibitor	Vaccinia mCherry
COCCNC(=O)N1[C@H]2CC[C@@H]1C(C(=O)OC)=C(c1ccc(-c3ccccc3)c(F)c1)C2	?	/	/	-13.4%	3.16µM*	?
O=C(NCc1ccco1)c1ccc(Cn2c(=O)c3ccccc3n(Cc3ccc(Cl)cc3)c2=O)cc1	/	-24.3%	-17.1%	-3.3%	11.2µM*	/
Nc1nc(N)c2nc(CNc3ccc(C(=O)NC(CCC(=O)O)C(=O)O)cc3)cnc2n1 (stereo not given)	-8.7%	0.0224µM*!	?	/	-14.1%	-8.2%
Cc1c(CCO)sc[n+]1CC(=O)c1ccccc1	-10.3%	/	/	/	/	-11.6%
CC(=O)Nc1nc(C)c(-c2csc(Nc3cccc(C(C)=O)c3)n2)s1	/	/	/	-8.9%	10µM*	/
COc1cccc(C(=O)/C=C/c2ccc(OCC#N)c(OC)c2)c1	?	14.6µM*	?	?	?	?
O=[N+]([O-])c1ccc(C[n+]2cccc3ccccc32)cc1	-8.9%	8.2%[46.1 µM]	14.4%	-1.8%	8.4%	-18.4%
COc1ccc(CCNC(=O)c2cc(-c3ccccc3)c(N3CCOCC3)s2)c(OC)c1OC	/	/	/	-25.1%	10µM*	/
NS(=O)(=O)c1cccc(NC(=O)c2cc(=O)c3ccccc3o2)c1	-8.3%	-6.9%[46.1 µM]	4.5%[46.1 µM]	23.6%	-21.5%	-10.4%
O=[N+]([O-])c1cccc(-c2csc(N/N=C/c3cccc(O)c3)n2)c1	?	?	7.94µM*	?	?	?
COc1c(C)oc2cc(O)ccc2c1=O	-11.5%	-25.1%	9.2%	-13.1%	9.9%	-4.8%
CCN(CC)C(=O)CSc1nc2cc3c(cc2c(=O)n1Cc1ccco1)OCO3	-9.1%	0.2%	-5.0%	-5.3%	10µM*	i
Oc1c(CN2CCCCC2)ccc2cccnc12	?	?	-15.2%[46.1 µM]	-25.6%	10µM*	8.91µM*
Cc1cc(C)c2nc(NC(=O)c3ccc(OCC4CCCO4)cc3)sc2c1 (stereo not given)	/	?	7.1%	-22.4%	?	/
O=C(NC1CCCCC1)c1ccc(Cn2c(SCc3ccccc3F)nc3cccnc32)cc1	-15.6%	/	-10.5%[46.1 µM]	0.8%	/	i
O=C(N/N=C/c1ccccc1)c1n[nH]c2c1CCCC2	?	?	?	-28.4%	?	?
Cc1nc(N2CCCCC2)sc1C(=O)c1cccc([N+](=O)[O-])c1	-20.6%	-6.9%[46.1 µM]	-23.3%	-13.0%	?	-25.6%
CCCN(CCC)C(=O)CSc1nc2ccccc2c(=O)n1CC1COc2ccccc2O1 (stereo not given)	/	?	?	6.5%	?	/
Cc1cc(NC(=O)C(C)SCC(=O)OCC(=O)N(Cc2ccccc2)C(C)(C)C)no1 (stereo not given)	-11.2%	3.7%	3.6%	-7.0%	14.6%	-7.8%
COc1cc(C(=O)Nc2nc(-c3ccc(Cl)cc3)c(C)s2)ccc1OCC(=O)Nc1ccc(F)cc1	-10.2%	?	10µM*	28.2µM*	?	-11.0%
Oc1ccc(CN2CCC(Cc3ccccc3)CC2)c2cccnc12	?	?	2.82µM*	?	?	-20.6%
Cc1cc[n+](CCC2CCCCC2)cc1	?	/	/	/	/	-16.6%
Cc1cc(C(=O)CCl)c(C)n1-c1c(C)n(C)n(-c2ccccc2)c1=O	?	?	?	28.2µM*	8.91µM*	?
Clc1ccc(CN2C3=NCCN3c3ccccc32)cc1Cl	/	?	-21.7%	?	10µM*	/
CSc1nc(C(=O)N2CCOc3ccc(CN4CCN(Cc5ccccn5)CC4)cc3C2)cs1	0.7%	/	/	40.0%	/	-11.5%
SMILES	Vaccinia Venus	MARV entry inh	Lassa entry inh	FMDV antiviral	HCV inhibitor	Vaccinia mCherry
CCOC(=O)c1cccc(NC(=O)c2cn(-c3cccc(OC)c3)c(=O)c3ccccc23)c1	-19.6%	/	-13.2%[46.1 µM]	-2.2%	/	-26.4%
COCCn1c(C)cc(/C=C2/NC(=O)N(Cc3ccc(C)cc3)C2=O)c1C	-12.9%	?	-0.6%	49.1%	?	-5.2%
CC1O[C@@H](O[C@H]2C(Oc3cc(O)c4c(c3)OC(c3ccc(O)cc3)CC4=O)OC(CO)C(O)C2O)C(O)C(O)C1O (stereo not given in full)	7.0%	/	/	-3.3%	/	i
Cc1ccc(-c2nnc(Nc3ccc(Br)cc3)c3ccccc23)cc1S(=O)(=O)N1CCOCC1	-16.3%	/	-5.9%[46.1 µM]	-0.7%	/	-16.3%
CCOC(=O)NC(=O)C(/C=N/c1sccc1C(=O)OC)=C(\C)O	3.5%	?	?	?	0.562µM*	3.9%
COCCn1c(=O)[nH]c2cc(C(=O)NCCN3CCN(c4ccccc4F)CC3)ccc2c1=O	/	1.4%	-10.5%	?	-7.8%	/
Cc1cc(NC(=O)CSc2nc3c(sc4ccccc43)c(=O)n2CCc2ccccc2)n[nH]1	/	-5.6%	-16.2%	1.6%	-1.2%	/
CCCCN=C1NN=C(c2ccc3c(c2)OCCO3)CS1	-14.1%	?	7.94µM*	?	-19.5%	-15.1%
CC(C)S(=O)(=O)c1oc(-c2ccc(F)cc2)nc1S(=O)(=O)c1ccccc1	-11.7%[7.34 µM]	?	?	15.8µM*	/	-18.6%[7.34 µM]
CN(C)c1ncnc2c1ccn2C1OC(CO)C(O)C1O (stereo not given)	?	2.24µM*	3.55µM*	-25.1%	?	?
COc1cc(/C=C/c2ccc3cccc(OC)c3n2)c(O)c([N+](=O)[O-])c1	/	/	/	-22.7%	?	/
CCCCN(C)CC(O)Cn1cc(/C=C/C(=O)c2ccc(Br)cc2)c2ccccc21 (stereo not given)	-18.0%	?	?	-19.1%	/	-5.4%
COc1ccc(S(=O)(=O)NCc2ccc(C(=O)N3CCN(Cc4ccccc4)CC3)cc2)cc1	/	/	/	?	31.6µM*	/
Cc1cn([C@H]2C[C@H](O)[C@@H](CNCc3cnc(N4CCOCC4)s3)O2)c(=O)[nH]c1=O	-9.6%	/	/	-4.9%	/	-14.7%
COc1ccc(N2CCn3c2nc2c3c(=O)n(CCCc3ccccc3)c(=O)n2C)c(OC)c1	/	?	?	12.6µM*	14.1µM*	/
O=C(Cc1cccc2ccccc12)Nc1ccccc1C(=O)O	/	14.6µM*	?	42.3%	1.7%	/

Bioassay records (PubChem)
